Compounds without any hit were thinned out: in the full panel of roughly 83,000, 20% have a hit.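 Assay: single dose, 48 h. Readout: percent growth (0 = no net growth; negative = cell death). Active: <10.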 Values without a mark were called inactive. Active and inactive are the calls of the source.

This assay deals with MDA-MB-468 breast. Description: NCI-60 one-dose screen, 48 h (100 = growth as untreated, 0 = no growth, -100 = all killed). The settings on record: 10 µM unless noted.
In the case of `CCCCNC(=O)C(=O)NCCCC`, the growth is 102%. With `O=c1[nH]c(=S)[nH]c(=O)n1Cc1cccc2ccccc12`, the growth is 107%.

For `Cc1cc(Br)nnc1Br`, the growth is 101%. For `O=c1oc2ccccc2c(Cl)c1Cl`, the growth was 4.65% (active).

As for `COc1cc2c3c(n(CCCN4CCCCC4)c(=O)c2cc1OC)-c1cc2c(cc1C3=O)OCO2`, the growth is -84% (active). Under `Cc1cn(-c2cccc(NC(=O)c3ccc(C)c(Nc4nccc(-c5cccnc5)n4)c3)c2)cn1` stands -41.4% (active). Take `Cc1c(Cl)cc(Cl)c(N)c1Cl`: the growth is 111%.

On to `CCOC(=O)c1cnn(CC(C)O)c1NC(=O)NCc1cccc(F)c1` (stereo not drawn), for which the growth was 105%. Under `C=CCc1cc(C(C)=O)cc(OC)c1O` stands 90.6%; under `C=CCSc1n[nH]c(-c2cccs2)n1`, 95.6%. Regarding `COc1ccc(Cn2c(C(N)=O)cc3c2-c2nc(N)ncc2CCC3)cc1`, the growth is 82.1%.

`O=C1C(Br)=CC2C1C1C3CCC3C2(Br)C12OCCO2` (stereo not drawn): the growth was 19.4%. With `COc1ccc(/C(C)=C(\c2ccc(OCCN3CCCCCC3)cc2)c2ccc(OC(=O)C3CCCCC3)cc2)cc1`, the growth is -74.5% (active). Under `S=C(Cc1ccccc1)N1CCN(c2ccccc2Cl)CC1` stands 101%; under `O=C1Cc2ccccc2C(=O)N1`, 45.8%; under `Clc1cc(Cl)cc(-c2ccc(-c3ccc(/C=N/NC4=NCCN4)cc3)s2)c1`, -3.62% (active). For `Cc1cc(Nc2c3ccccc3nc3ccccc23)ccc1NS(C)(=O)=O`, the growth is 23.6%. On to `C=CCNc1ccc2c3c(cccc13)C(=O)N(N1C(=O)c3cccc4cccc(c34)C1=O)C2=O`, for which the growth is 101%.

These data come from PubChem BioAssay (NCI).
